The list is not random: actives were taken first. Their share in the collection is about 6.1%.
M1 ag = M1 muscarinic receptor agonists, primary screen, CHO-M1 cells, Fluo-4 calcium, agonist mode; Muscarinic acetylcholine receptor M1; Fluo-4 calcium fluorescence; active compounds read high; B-score at 10 µM; actives 3% (n = 64,000);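 active = fluorescence rise, raw or as B-score row- and column-corrected plate score, outside the 99.7% band of its plate's samples, either direction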
M1 antag = antagonists of rat M1 muscarinic receptor. actives 3.4% (n = 64,000). Muscarinic acetylcholine receptor M1 (Rattus norvegicus), P08482. CHO-M1 cells, Fluo-4 calcium, ACh EC80 antagonist mode; active compounds read low. B-score at 10 µM;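 active = calcium fluorescence response, raw or row-and-column corrected B-score, differing from the plate sample mean either way at a set confidence level, mostly lower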
Cdc25B inh = inhibitors of Cdc25B phosphatase catalytic domain, primary screen, biochemical, OMFP fluorescence; recombinant Cdc25B, OMFP fluorescence Ex485/Em525; inhibition, %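 (compounds tested at 10 µM final in the well)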; actives 0.1% (n = 65,000); AID 368, 2006; in the data active = inhibition above about 50%
MMP-13 inhibitor = human MMP13 inhibitors, primary screen, biochemical, FRET peptide cleavage; Collagenase 3 (Homo sapiens), P45452; MMP-13 fTHP FRET cleavage, Mca fluorescence; inhibition, % at 4 µM; actives 0.07% (n = 65,000); AID 570, 2006;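 active = inhibition above the mean of compound-free control plate wells plus 3 SD, cut at about 14% in these data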;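 also: 0% = DMSO wells and 100% = wells with reference MMP-13 inhibitor after basal subtraction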
Hsp90 inh = tumor Hsp90 inhibitors, primary screen, cell lysate, fluorescence polarization, NCI-N417 lysate; Heat shock protein HSP 90-alpha (Homo sapiens), P07900; Cy3B-geldanamycin FP displacement; inhibition, % at 30 µM; actives 0.35% (n = 64,000);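 active = inhibition above 50%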;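 also: 0% = tracer plus lysate wells and 100% = tracer alone without lysate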
DUSP1 inh = MKP-1 phosphatase inhibitors, primary screen, biochemical, in vitro. Dual specificity protein phosphatase 1 (Homo sapiens), P28562. inhibition, %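 (compounds tested at a single concentration somewhere between 10 and 100 µM)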. recombinant MKP-1, OMFP hydrolysis fluorescence. actives 0.15% (n = 65,000);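 active = inhibition above about 50%, limit read from the data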;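 also: 0% = DMSO max control wells and 100% = wells with enzyme stopped by NaOH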
Target sequence (P28562 whole entry, looked up): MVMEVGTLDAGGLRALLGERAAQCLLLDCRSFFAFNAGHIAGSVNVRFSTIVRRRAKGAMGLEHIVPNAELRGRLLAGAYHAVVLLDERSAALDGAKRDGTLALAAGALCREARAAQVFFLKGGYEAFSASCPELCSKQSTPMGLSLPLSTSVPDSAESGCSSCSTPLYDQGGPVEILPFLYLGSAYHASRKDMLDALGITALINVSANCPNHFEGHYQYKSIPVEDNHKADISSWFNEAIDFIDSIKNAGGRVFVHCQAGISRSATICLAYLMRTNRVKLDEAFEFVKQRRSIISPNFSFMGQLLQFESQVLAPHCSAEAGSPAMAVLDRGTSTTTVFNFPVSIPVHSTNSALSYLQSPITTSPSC
M1 antag confirm = rat M1 muscarinic receptor antagonists, confirmation, CHO cells, Fluo-4 calcium, duplicate. calcium response (max-min fluorescence) at 10 µM. shares compounds with M1 antag. ACh EC80 antagonism; active compounds read low. AID 677, 2007. actives 43% (n = 1,700);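 active = calcium response below the same-plate mean of wells given acetylcholine alone at its 80%-effect dose, minus 3 SD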;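 also: raw fluorescence intensity difference in arbitrary instrument units and not normalized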
mGluR4 antag = human mGluR4 response to M1 antagonist hits, M1 allosteric modulator project, cell-based, antagonist mode, secondary assay 1 | shares compounds with M1 antag | CHO-mGluR4 calcium flux, Fluo-4 fluorescence, glutamate EC80; active compounds read low | fluorescence response (max-min) at 10 µM | actives 0.9% (n = 1,700) | AID 678, 2007;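 active = fluorescence response below the plate's average for near-maximal glutamate wells, less 3 SD of those wells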;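 also: raw unnormalized fluorescence span taken in the window right after glutamate addition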
* hit, by the source's call.

Cc1cc(C)n(CCCNC(=O)c2ccc(S(=O)(=O)NCc3ccco3)cc2)n1 was read as M1 ag -0.0963, M1 antag 0.0843, Cdc25B inh -3.5, MMP-13 inhibitor 1.1, Hsp90 inh -0.1 and DUSP1 inh 1.0.
Screening O=C(c1ccc(=O)oc1)N1CCN(C(c2ccccc2)c2ccccc2)CC1 returned M1 ag 0.417, M1 antag -2.68*, Cdc25B inh -0.3, MMP-13 inhibitor -14.4, Hsp90 inh -2.7, DUSP1 inh -11.0, M1 antag confirm 319* and mGluR4 antag 236.
Cc1ccc2nc(-c3ccc4c(c3)OCCO4)cc(C(=O)O)c2c1 was read as M1 ag 0.732, M1 antag 0.404, Cdc25B inh -7.4, MMP-13 inhibitor -2.6, Hsp90 inh -3.5 and DUSP1 inh -7.6.
For COc1cccc(OCC(O)CN2CCOCC2)c1 (configuration not stated) the results were M1 ag -0.734, M1 antag 1.4, Cdc25B inh -22.9, MMP-13 inhibitor 0.5, Hsp90 inh -3.6 and DUSP1 inh -0.1.
Screening Cc1cc(C(=O)N2CCN(C(c3ccccc3)c3ccccc3)CC2)no1 returned M1 ag 0.145, M1 antag -3.02*, Cdc25B inh -15.1, MMP-13 inhibitor 1.1, Hsp90 inh 0.2, DUSP1 inh 4.8, M1 antag confirm 301* and mGluR4 antag 198.
CN1C(=S)SC(/[N+]([O-])=C\c2cccs2)C1(C)C (configuration not stated) was read as M1 ag 0.685, M1 antag -8.04*, Cdc25B inh 3.5, MMP-13 inhibitor -2.5, Hsp90 inh -0.1, DUSP1 inh -0.4, M1 antag confirm 610 and mGluR4 antag 243.
For CCc1ccccc1NC1c2ccccc2C(=O)N1Cc1ccco1 (configuration not stated) the results were M1 ag 2.19, M1 antag -2.16*, Cdc25B inh 6.1, MMP-13 inhibitor 1.1, Hsp90 inh 1.5, DUSP1 inh 1.7, M1 antag confirm 458 and mGluR4 antag 199.
For CCCCN(c1ccccc1)c1ncnc2nc[nH]c12 the results were M1 ag -0.438, M1 antag 0.00161, Cdc25B inh -11.4, MMP-13 inhibitor 5.6, Hsp90 inh -1.0 and DUSP1 inh 4.9.
CCCC(=O)NCCc1c2n(c3ccc(OC)cc13)Cc1ccccc1-2 was read as Hsp90 inh -0.7.
Clc1ccc(C2=CSC3=NCCN23)cc1Cl was read as M1 ag -0.22, M1 antag -2.22*, Cdc25B inh 6.6, MMP-13 inhibitor 8.6, Hsp90 inh -1.9, DUSP1 inh -3.0, M1 antag confirm 535 and mGluR4 antag 241.
Screening NCCCCCc1nnc(SC/C=C/c2ccccc2)o1 returned M1 ag 0.0105, M1 antag -3.56*, Cdc25B inh -6.6, MMP-13 inhibitor -4.6, Hsp90 inh -2.5, DUSP1 inh -10.8, M1 antag confirm 450* and mGluR4 antag 275.
Screening Cc1nc2sccn2c1-c1nc(C2CC2)c(C(=O)c2ccc3c(c2)NC(=O)CO3)s1 returned M1 ag -0.0271, M1 antag -0.986, Cdc25B inh 5.8, MMP-13 inhibitor -17.7, Hsp90 inh -4.1 and DUSP1 inh 36.6.
CC(=O)c1ccccc1OCCn1nnc(-c2ccc(C)cc2)n1 was read as M1 ag -0.642, M1 antag -0.0971, Cdc25B inh -9.8, MMP-13 inhibitor -0.1, Hsp90 inh 1.3 and DUSP1 inh -0.9.
OC(COc1ccc(OCc2ccccc2)cc1)CN1CCCCC1 (configuration not stated) was read as M1 ag -1.41, M1 antag -6.57*, Cdc25B inh -15.0, MMP-13 inhibitor -1.6, Hsp90 inh -4.5, DUSP1 inh -16.6, M1 antag confirm 358* and mGluR4 antag 249.
Nc1nc2sc3c(c2cc1C(=O)N1CCOCC1)CCCC3 was read as M1 ag 0.301, M1 antag -0.264, Cdc25B inh -6.8, MMP-13 inhibitor -50.9, Hsp90 inh -1.1 and DUSP1 inh -10.6.
CN(CC(=O)NCc1ccc2c(c1)OCO2)S(=O)(=O)c1ccc(Br)s1 was read as M1 ag 0.813, M1 antag -1.05, Cdc25B inh 7.3, MMP-13 inhibitor 2.5, Hsp90 inh -2.8 and DUSP1 inh -5.5.
`COc1ccccc1CNc1ccc(N2CCCCC2)cc1` gave M1 ag -0.00244, M1 antag -4.38*, Cdc25B inh -1.0, MMP-13 inhibitor -3.0, Hsp90 inh 7.3, DUSP1 inh 5.2, M1 antag confirm 318* and mGluR4 antag 244.
`Cc1nc(CCNC(=O)c2ccccc2)cs1` gave M1 ag 0.489, M1 antag 0.416, Cdc25B inh 0.3, MMP-13 inhibitor 3.6, Hsp90 inh -3.7 and DUSP1 inh 5.2.
COc1ccc(/C(CC2(O)C(=O)Nc3ccccc32)=N\O)cc1 (configuration not stated) was read as M1 ag 0.366, M1 antag -2.52*, Cdc25B inh -0.5, MMP-13 inhibitor -1.3, Hsp90 inh 1.5, DUSP1 inh -10.2, M1 antag confirm 585 and mGluR4 antag 233.
Screening CCOC(=O)Nc1c(O)ccc2oc(C)c(-c3ccccc3)c12 returned M1 ag 2.45, M1 antag 0.000527, Cdc25B inh 2.9, MMP-13 inhibitor 3.0, Hsp90 inh -1.7 and DUSP1 inh 2.1.
For Cc1ccc(CNc2ncc(-c3ccc4c(c3)OCO4)n2C)cc1 the results were M1 ag -0.0555, M1 antag -2.89*, Cdc25B inh -5.7, MMP-13 inhibitor 4.3, Hsp90 inh 0.8, DUSP1 inh -0.2, M1 antag confirm 447* and mGluR4 antag 261.
